Data on 17 targets can be found in the supplement of paper PMC11001985.

Values without a mark were called inactive.

UniProt O75369, sequence (O75369 whole entry): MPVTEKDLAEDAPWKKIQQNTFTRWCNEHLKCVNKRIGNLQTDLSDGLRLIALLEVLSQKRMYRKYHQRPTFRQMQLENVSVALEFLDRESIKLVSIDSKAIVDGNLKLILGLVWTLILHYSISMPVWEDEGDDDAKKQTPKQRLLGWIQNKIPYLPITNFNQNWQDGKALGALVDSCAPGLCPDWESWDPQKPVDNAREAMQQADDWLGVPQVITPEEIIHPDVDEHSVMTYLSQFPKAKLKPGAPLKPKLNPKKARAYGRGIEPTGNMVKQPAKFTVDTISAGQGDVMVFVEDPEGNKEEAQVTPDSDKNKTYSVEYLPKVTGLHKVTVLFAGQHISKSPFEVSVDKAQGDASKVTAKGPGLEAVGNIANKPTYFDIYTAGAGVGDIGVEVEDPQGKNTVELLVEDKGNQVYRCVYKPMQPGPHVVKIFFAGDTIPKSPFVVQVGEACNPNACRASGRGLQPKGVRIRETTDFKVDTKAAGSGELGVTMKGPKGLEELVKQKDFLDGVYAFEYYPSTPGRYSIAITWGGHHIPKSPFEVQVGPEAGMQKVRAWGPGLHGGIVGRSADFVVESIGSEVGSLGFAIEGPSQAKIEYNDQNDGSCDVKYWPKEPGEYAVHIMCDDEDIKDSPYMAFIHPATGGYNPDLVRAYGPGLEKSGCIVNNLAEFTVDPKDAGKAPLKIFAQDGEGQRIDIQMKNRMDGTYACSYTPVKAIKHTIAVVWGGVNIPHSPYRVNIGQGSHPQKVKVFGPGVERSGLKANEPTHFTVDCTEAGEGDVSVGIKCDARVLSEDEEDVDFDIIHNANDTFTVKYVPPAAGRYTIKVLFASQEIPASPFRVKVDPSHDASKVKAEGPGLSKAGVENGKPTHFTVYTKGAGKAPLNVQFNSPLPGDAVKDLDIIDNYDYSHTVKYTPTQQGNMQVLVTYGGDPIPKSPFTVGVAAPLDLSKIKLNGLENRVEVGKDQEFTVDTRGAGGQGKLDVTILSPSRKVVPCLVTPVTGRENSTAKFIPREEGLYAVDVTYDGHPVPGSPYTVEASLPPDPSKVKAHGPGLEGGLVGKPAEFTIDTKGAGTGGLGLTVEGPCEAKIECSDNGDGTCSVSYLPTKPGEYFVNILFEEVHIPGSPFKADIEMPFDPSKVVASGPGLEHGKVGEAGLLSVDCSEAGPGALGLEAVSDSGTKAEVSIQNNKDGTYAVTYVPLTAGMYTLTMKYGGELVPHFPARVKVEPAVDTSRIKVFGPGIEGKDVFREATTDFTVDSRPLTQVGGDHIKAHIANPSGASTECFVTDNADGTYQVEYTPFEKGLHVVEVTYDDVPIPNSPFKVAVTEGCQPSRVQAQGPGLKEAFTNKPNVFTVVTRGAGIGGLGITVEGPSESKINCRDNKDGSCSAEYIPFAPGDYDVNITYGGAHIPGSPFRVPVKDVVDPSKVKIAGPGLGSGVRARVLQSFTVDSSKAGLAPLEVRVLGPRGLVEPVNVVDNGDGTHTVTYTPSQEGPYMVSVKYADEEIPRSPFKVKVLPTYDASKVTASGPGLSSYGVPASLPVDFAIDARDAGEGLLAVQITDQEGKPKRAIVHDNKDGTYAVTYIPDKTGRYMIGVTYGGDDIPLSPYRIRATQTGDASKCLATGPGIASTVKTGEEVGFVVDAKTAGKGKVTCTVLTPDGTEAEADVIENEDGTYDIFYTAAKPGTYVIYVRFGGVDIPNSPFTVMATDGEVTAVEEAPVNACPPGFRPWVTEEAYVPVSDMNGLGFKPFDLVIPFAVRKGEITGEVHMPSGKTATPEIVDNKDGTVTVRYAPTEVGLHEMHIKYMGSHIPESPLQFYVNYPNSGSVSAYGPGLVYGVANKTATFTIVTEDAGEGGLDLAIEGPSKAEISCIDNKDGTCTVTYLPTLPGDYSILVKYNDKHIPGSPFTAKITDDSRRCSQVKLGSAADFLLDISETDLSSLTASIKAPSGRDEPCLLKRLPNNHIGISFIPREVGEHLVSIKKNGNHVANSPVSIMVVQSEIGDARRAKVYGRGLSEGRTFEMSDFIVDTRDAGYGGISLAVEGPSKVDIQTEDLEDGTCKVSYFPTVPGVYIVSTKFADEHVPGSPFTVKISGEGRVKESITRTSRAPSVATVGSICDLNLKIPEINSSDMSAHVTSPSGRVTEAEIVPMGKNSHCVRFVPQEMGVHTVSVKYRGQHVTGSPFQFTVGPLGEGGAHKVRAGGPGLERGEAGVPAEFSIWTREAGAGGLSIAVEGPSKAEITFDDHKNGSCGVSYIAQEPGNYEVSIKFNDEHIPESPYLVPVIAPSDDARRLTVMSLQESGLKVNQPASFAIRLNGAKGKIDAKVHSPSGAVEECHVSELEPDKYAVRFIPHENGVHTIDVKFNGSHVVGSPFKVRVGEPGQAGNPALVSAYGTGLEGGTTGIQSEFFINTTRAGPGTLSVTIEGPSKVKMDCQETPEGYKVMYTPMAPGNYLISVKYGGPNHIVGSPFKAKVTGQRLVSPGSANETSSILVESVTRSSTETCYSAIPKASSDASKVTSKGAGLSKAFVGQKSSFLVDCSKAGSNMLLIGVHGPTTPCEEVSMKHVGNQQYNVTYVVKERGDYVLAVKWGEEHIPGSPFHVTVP
UniProt P08195, sequence (P08195 whole entry): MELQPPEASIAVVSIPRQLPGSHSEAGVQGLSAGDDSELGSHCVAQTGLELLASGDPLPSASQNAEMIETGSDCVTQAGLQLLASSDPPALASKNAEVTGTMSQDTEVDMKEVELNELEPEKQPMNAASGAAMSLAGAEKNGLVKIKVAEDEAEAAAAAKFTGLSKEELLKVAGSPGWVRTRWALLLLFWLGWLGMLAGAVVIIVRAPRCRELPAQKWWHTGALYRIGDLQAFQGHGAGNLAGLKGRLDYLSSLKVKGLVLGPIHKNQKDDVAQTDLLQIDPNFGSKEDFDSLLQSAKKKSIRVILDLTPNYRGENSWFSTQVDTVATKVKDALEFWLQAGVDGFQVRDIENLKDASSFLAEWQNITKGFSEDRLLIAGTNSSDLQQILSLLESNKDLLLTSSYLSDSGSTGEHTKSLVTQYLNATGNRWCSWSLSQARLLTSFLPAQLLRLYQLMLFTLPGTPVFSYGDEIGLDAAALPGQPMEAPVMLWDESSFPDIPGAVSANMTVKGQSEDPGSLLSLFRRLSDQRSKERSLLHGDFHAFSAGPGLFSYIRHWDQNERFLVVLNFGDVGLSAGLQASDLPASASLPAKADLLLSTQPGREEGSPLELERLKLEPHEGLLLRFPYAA
UniProt P16422, sequence (P16422 whole entry): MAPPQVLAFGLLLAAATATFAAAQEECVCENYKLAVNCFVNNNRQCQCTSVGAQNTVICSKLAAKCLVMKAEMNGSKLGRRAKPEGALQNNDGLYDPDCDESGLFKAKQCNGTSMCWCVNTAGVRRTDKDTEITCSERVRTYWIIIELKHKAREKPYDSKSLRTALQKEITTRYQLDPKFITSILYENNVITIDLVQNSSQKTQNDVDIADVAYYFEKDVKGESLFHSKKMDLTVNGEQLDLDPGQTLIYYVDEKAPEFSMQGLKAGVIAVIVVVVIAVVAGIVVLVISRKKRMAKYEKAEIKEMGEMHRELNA
UniProt P23229, sequence (P23229 whole entry): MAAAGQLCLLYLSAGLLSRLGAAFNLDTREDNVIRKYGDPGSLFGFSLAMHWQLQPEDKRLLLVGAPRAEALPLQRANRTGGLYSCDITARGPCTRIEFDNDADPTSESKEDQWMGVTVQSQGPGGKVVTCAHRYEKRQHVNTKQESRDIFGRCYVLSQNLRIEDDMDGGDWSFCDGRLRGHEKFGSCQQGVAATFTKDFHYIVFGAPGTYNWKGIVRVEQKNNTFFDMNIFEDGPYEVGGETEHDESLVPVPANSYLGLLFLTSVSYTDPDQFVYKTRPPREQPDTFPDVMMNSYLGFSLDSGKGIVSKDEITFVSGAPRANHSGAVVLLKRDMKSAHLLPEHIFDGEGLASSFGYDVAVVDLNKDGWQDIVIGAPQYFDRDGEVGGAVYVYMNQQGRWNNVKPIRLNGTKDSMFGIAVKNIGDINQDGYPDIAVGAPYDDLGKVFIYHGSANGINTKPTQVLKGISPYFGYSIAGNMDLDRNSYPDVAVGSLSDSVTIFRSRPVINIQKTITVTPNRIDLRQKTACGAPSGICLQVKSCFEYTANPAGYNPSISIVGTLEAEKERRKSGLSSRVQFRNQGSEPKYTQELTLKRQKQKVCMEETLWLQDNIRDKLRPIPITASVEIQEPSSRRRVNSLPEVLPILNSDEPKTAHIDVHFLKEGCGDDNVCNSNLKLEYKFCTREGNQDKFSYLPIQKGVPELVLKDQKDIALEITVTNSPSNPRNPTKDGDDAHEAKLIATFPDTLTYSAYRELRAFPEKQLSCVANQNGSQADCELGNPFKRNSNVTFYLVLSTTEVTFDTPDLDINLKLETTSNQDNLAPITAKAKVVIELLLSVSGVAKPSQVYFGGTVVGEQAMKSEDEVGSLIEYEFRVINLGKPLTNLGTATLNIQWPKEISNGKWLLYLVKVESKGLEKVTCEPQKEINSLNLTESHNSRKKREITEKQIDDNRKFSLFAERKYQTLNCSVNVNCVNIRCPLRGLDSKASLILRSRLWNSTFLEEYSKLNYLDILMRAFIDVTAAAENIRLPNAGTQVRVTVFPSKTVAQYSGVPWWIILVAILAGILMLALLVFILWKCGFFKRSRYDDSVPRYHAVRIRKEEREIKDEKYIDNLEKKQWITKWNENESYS
UniProt P14384, sequence (P14384 whole entry): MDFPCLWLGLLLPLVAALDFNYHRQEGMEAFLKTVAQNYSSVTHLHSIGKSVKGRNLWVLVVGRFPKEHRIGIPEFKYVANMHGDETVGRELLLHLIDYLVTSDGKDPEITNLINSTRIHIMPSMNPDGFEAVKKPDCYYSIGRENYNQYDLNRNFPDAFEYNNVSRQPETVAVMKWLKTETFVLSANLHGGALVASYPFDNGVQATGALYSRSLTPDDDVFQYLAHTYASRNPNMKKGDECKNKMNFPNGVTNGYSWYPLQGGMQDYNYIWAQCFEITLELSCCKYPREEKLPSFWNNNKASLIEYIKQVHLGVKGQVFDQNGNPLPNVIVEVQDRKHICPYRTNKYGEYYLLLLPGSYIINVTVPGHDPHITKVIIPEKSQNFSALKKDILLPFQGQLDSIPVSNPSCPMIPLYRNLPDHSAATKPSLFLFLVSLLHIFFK

Compound in this assay: C#CCNC(=O)CCSSCCC(=O)NCCc1ccc(C=O)c(C=O)c1
Description: lysine labeling ratio R10:1 (500 µM / 50 µM probe), SILAC-ABPP in living cells; higher = lower intrinsic lysine reactivity toward the probe, active = 2 or less. To be noted: HeLa; probe concentrations 500 vs 50 µM. The procedure, abridged:
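Each lysine carries an R value: the filtered median of MS1 peptide ratios of high probe to low probe, with the median then taken over forward and reverse replicates. These came from living SILAC light and heavy HeLa cells in PBS at room temperature labelled with an alkyne-tagged, disulfide-linked lysine probe at 500 µM or 50 µM, in forward and reverse swaps. The lysates were mixed, clicked to biotin-azide, trypsin-digested, captured on neutravidin, released by DTT, alkylated and run by LC-MS/MS on a TIMS-TOF Pro. The highest value allowed is 20.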
Take “STOM (lysine site: K198) (UniProt P27105)”: the “lysine labeling ratio R10:1” value is 5.83.
For the target “MYO1C (lysine site: K667) (UniProt O00159)”, the “lysine labeling ratio R10:1” value is 2.86.
On to “HSPA9 (lysine site: K143) (UniProt P38646)”, for which the “lysine labeling ratio R10:1” value is 2.54.
With “HMGN2 (lysine site: K16) (UniProt P05204)”, the “lysine labeling ratio R10:1” value was 1.78 (active).
With “PDCD6IP (lysine site: K285) (UniProt Q8WUM4)”, the “lysine labeling ratio R10:1” value was 15.7.
The value for “CCT4 (lysine site: K395) (UniProt P50991)” was 3.34; that for “HSP90AB1 (lysine site: K624) (UniProt P08238)” was 7.02.
As for “ITGA6 (lysine site: K615) (UniProt P23229)”, the “lysine labeling ratio R10:1” value is 6.91.
Consider “CPM (lysine site: K135) (UniProt P14384)”, for which the “lysine labeling ratio R10:1” value was 0.991 (active).
Consider “ITGA4 (lysine site: K526) (UniProt P13612)”, for which the “lysine labeling ratio R10:1” value is 1.76 (active).
The value for “FLNB (lysine site: K976) (UniProt O75369)” was 1.86 (active); that for “LAMB1 (lysine site: K1368) (UniProt P07942)” was 1.59 (active); that for “ATP6AP1 (lysine site: K380) (UniProt Q15904)” was 1.79 (active).
With UniProt Q6PIU2 (lysine site: K359), the “lysine labeling ratio R10:1” value was 1.48 (active).
The value for “EPCAM (lysine site: K168) (UniProt P16422)” was 6.35; that for UniProt P62805 (lysine site: K32) was 7.5.
Turning to “SLC3A2 (lysine site: K299) (UniProt P08195)”, the “lysine labeling ratio R10:1” value was 6.33.
